Experimental data: PubChem BioAssay
Activity calls are given as the source filed them.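 How the source made its calls, unless noted: active means hit in primary screen, with calcium signal over 5 SD above buffer well mean in both duplicates; inactive means the rest.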

tested on: TRPC4 (mouse), co-expressed with 5HT1a in HEK293; experiment: enhancement of serotonin-evoked TRPC4 response – cell-based, second counter screen, HEK293 TRPC4/5HT1a, Fluo-4, counter-screen for TRPC4 potentiator project, confirmation (AID 434979;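 active means signal rise over 3 SD above mean of control wells given weak agonist, in both repeats and first screen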); conditions: Fluo-4 calcium flux, at 10 µM, serotonin added at its EC20 dose; hits give high values

SMILES | potentiation | outcome
CC(C)C(=O)N1CCN(c2nc(-c3ccccc3)c3c(c2C#N)CCCC3)CC1 | 29.4% (active) | 
CC(=O)n1cc([C@@H]2C=C(C(=O)NCc3ccccc3)O[C@H](OCc3ccc(CO)cc3)C2)c2ccccc21 | 14.7% (active) | 
CCN1CCN(c2nc(N)c([N+](=O)[O-])c(Nc3ccc(C)c(C)c3)n2)CC1 | 10.5% (active) | 
CN1/C(=C\C=[N+](C)c2ccccc2)C(C)(C)c2ccccc21 |  | inactive
COc1cc(NC(=O)C(C)Oc2ccccc2)cc(OC)c1 (stereo not drawn) |  | inactive
CCCCc1ccc(NC(=O)CSc2nnc(C)c(=O)n2N)cc1 | 43.5% (active) | 
O=C(COc1ccc(Br)cc1Cl)c1ccc[nH]1 |  | inactive
Clc1cc(/C=N\NC2=NCCN2)cc(Cl)n1 |  | inactive
Cc1cc(OCC(=O)N2CCCC2)cc(C)c1Cl |  | inactive
CCOC(=O)CC(NS(=O)(=O)c1ccc(OC)c(C)c1)c1cccc([N+](=O)[O-])c1 (stereo not drawn) |  | inactive
O=C(COc1coc(CN2CCN(c3ccccc3F)CC2)cc1=O)Nc1ccccc1 |  | inactive
CN(C)CCCNC(=O)/C=C/c1ccc(OCc2c(F)cccc2Cl)cc1 | 16.2% (active) | 
CC(C)c1cccc(OCCCCN(C)C)c1 | 16.2% (active) | 
CNc1oc(-c2ccccc2Cl)nc1P(=O)(c1ccccc1)c1ccccc1 |  | inactive
Cc1ccc(C(=O)C[n+]2cccc3cc(C)ccc32)cc1 |  | inactive
CCCN1CCN(C(=S)NCc2ccc(Cl)cc2)CC1 | 19.3% (active) | 
CC(=O)Nc1nc(-c2ccc3c(c2)CCN3C(=O)C2CC2)c(C)s1 |  | inactive
COC(=O)c1ccccc1NC(=O)CCC(=O)N1CC(C)Oc2ccc(C)cc21 (stereo not drawn) |  | inactive
CN1CCN(S(=O)(=O)c2ccc(Br)c3ccccc23)CC1 | 26.5% (active) | 
CC(C)(C)C(=O)NCCCc1nc2ccccc2n1CCCOc1ccc(Cl)cc1 |  | inactive

SMILES | potentiation | outcome
CCN(CC)c1ccc(CNc2nc3ccccc3n2CCN2CCCCC2)cc1 |  | inactive
O=[N+]([O-])c1ccc(S(=O)(=O)NCCCc2ccccc2)cc1 |  | inactive
CC(=O)c1ccc(OCC(O)CN2CCN(S(=O)(=O)c3c(C)cc(C)cc3C)CC2)cc1 (stereo not drawn) | 27.2% (active) | 
CC(=O)c1ccc(N2CCN(c3ccc(S(=O)(=O)NCCCN(C)C)cc3[N+](=O)[O-])CC2)cc1 | 14.6% (active) | 
C=CCn1c(SCCN2CCCCC2)nc2c1c(=O)[nH]c(=O)n2C | 20% (active) | 
CCCN(C(=O)COC(=O)C12CCC(=O)N1c1ccccc1S2)c1c(N)n(Cc2ccccc2)c(=O)[nH]c1=O (stereo not drawn) |  | inactive
Cc1cc(C(=O)CN2C(=O)C(=O)N(CC(C)C)C2=O)c(C)n1-c1ccccc1F | 35.1% (active) | 
C/C(=N\NC(=O)COc1ccc(C)cc1C(C)C)c1ccc(-n2ccnc2)cc1 | 10.4% (active) | 
COc1cc(/C=C2\C(=O)ON=C2c2ccccc2)cc(Cl)c1O |  | inactive
CN(CC(=O)Nc1ccc(F)cc1)C(=O)COC(=O)C1CCN(c2ccc(C(F)(F)F)cn2)CC1 |  | inactive
CCCN(CCC)CCCNC(=O)c1cc2c(=O)n(C)c3ccccc3c2n1C | 23.1% (active) | 
COc1ccccc1CC(=O)N1CCN(S(=O)(=O)c2ccccc2)CC1 | 44.4% (active) | 
O=C(COc1ccccc1)NC1CCCCCCC1 | 40.7% (active) | 
O=C(CC1C(=O)NCCN1C(=O)Nc1ccccc1)Nc1cc(Cl)cc(Cl)c1 (stereo not drawn) | 21.1% (active) | 
COc1ccc(NS(=O)(=O)c2cccc(C(=O)N3CCN(Cc4cc(OC)ccc4OC)CC3)c2)cc1 |  | inactive
Cc1ccc(C(=O)c2no[n+]([O-])c2C(=O)c2ccc(C)cc2)cc1 | 59.9% (active) | 
O=C(NC1CCCC1)c1cc2ccccc2o1 | 19.7% (active) | 
COc1ccc(-n2cc(CNCc3cccnc3)c(-c3cccc(F)c3)n2)cc1 |  | inactive
CN1CCCN(Cc2cccc3ccccc23)CC1 | 28.3% (active) | 

tested on: not listed separately; experiment: nonspecific calcium rise without TRPC4 – cell-based, HEK293 mu-opioid receptor line, counter-screen for TRPC4 activator project, confirmation (AID 449723); conditions: HEK293 mu-opioid cells, Fluo-4 calcium fluorescence, at 10 µM; hits give high values;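 further: counter screen cells carry the mu-opioid receptor alone and lack TRPC4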

SMILES | outcome
CC(C)C(=O)N1CCN(c2nc(-c3ccccc3)c3c(c2C#N)CCCC3)CC1 | inactive
CC(=O)n1cc([C@@H]2C=C(C(=O)NCc3ccccc3)O[C@H](OCc3ccc(CO)cc3)C2)c2ccccc21 | inactive
CCN1CCN(c2nc(N)c([N+](=O)[O-])c(Nc3ccc(C)c(C)c3)n2)CC1 | inactive
CN1/C(=C\C=[N+](C)c2ccccc2)C(C)(C)c2ccccc21 | inactive
COc1cc(NC(=O)C(C)Oc2ccccc2)cc(OC)c1 (stereo not drawn) | inactive
CCCCc1ccc(NC(=O)CSc2nnc(C)c(=O)n2N)cc1 | inactive
O=C(COc1ccc(Br)cc1Cl)c1ccc[nH]1 | inactive
Clc1cc(/C=N\NC2=NCCN2)cc(Cl)n1 | inactive
Cc1cc(OCC(=O)N2CCCC2)cc(C)c1Cl | inactive
CCOC(=O)CC(NS(=O)(=O)c1ccc(OC)c(C)c1)c1cccc([N+](=O)[O-])c1 (stereo not drawn) | inactive
O=C(COc1coc(CN2CCN(c3ccccc3F)CC2)cc1=O)Nc1ccccc1 | inactive
CN(C)CCCNC(=O)/C=C/c1ccc(OCc2c(F)cccc2Cl)cc1 | inactive
CC(C)c1cccc(OCCCCN(C)C)c1 | inactive
CNc1oc(-c2ccccc2Cl)nc1P(=O)(c1ccccc1)c1ccccc1 | inactive
Cc1ccc(C(=O)C[n+]2cccc3cc(C)ccc32)cc1 | inactive
CCCN1CCN(C(=S)NCc2ccc(Cl)cc2)CC1 | inactive
CC(=O)Nc1nc(-c2ccc3c(c2)CCN3C(=O)C2CC2)c(C)s1 | inactive
COC(=O)c1ccccc1NC(=O)CCC(=O)N1CC(C)Oc2ccc(C)cc21 (stereo not drawn) | inactive
CN1CCN(S(=O)(=O)c2ccc(Br)c3ccccc23)CC1 | inactive
CC(C)(C)C(=O)NCCCc1nc2ccccc2n1CCCOc1ccc(Cl)cc1 | inactive

SMILES | outcome
CCN(CC)c1ccc(CNc2nc3ccccc3n2CCN2CCCCC2)cc1 | inactive
O=[N+]([O-])c1ccc(S(=O)(=O)NCCCc2ccccc2)cc1 | inactive
CC(=O)c1ccc(OCC(O)CN2CCN(S(=O)(=O)c3c(C)cc(C)cc3C)CC2)cc1 (stereo not drawn) | inactive
CC(=O)c1ccc(N2CCN(c3ccc(S(=O)(=O)NCCCN(C)C)cc3[N+](=O)[O-])CC2)cc1 | inactive
C=CCn1c(SCCN2CCCCC2)nc2c1c(=O)[nH]c(=O)n2C | inactive
CCCN(C(=O)COC(=O)C12CCC(=O)N1c1ccccc1S2)c1c(N)n(Cc2ccccc2)c(=O)[nH]c1=O (stereo not drawn) | inactive
Cc1cc(C(=O)CN2C(=O)C(=O)N(CC(C)C)C2=O)c(C)n1-c1ccccc1F | inactive
C/C(=N\NC(=O)COc1ccc(C)cc1C(C)C)c1ccc(-n2ccnc2)cc1 | inactive
COc1cc(/C=C2\C(=O)ON=C2c2ccccc2)cc(Cl)c1O | inactive
CN(CC(=O)Nc1ccc(F)cc1)C(=O)COC(=O)C1CCN(c2ccc(C(F)(F)F)cn2)CC1 | inactive
CCCN(CCC)CCCNC(=O)c1cc2c(=O)n(C)c3ccccc3c2n1C | inactive
COc1ccccc1CC(=O)N1CCN(S(=O)(=O)c2ccccc2)CC1 | inactive
O=C(COc1ccccc1)NC1CCCCCCC1 | inactive
O=C(CC1C(=O)NCCN1C(=O)Nc1ccccc1)Nc1cc(Cl)cc(Cl)c1 (stereo not drawn) | inactive
COc1ccc(NS(=O)(=O)c2cccc(C(=O)N3CCN(Cc4cc(OC)ccc4OC)CC3)c2)cc1 | inactive
Cc1ccc(C(=O)c2no[n+]([O-])c2C(=O)c2ccc(C)cc2)cc1 | inactive
O=C(NC1CCCC1)c1cc2ccccc2o1 | inactive
COc1ccc(-n2cc(CNCc3cccnc3)c(-c3cccc(F)c3)n2)cc1 | inactive
CN1CCCN(Cc2cccc3ccccc23)CC1 | inactive
